Source: PubChem (several laboratories)
This is one part of a sample in which hits are shown more often than they occur.
D1 allo mod: D1 CRE-luciferase signal change, two-sided – cell-based, HEK293 D1, dopamine EC30, D1 allosteric modulator project, primary screen | dopamine EC30 potentiation; actives deviate in either direction | 5.9% of 58,000 active | D(1A) dopamine receptor (Homo sapiens), P21728 | B-score at 10 µM;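 active means luminescence count or its row- and column-corrected plate score outside the 99.7% band of the plate's sample wells, on either side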
PKA kinase inh: inhibitors of human PKA kinase activity, primary screen, biochemical, ATP-depletion luminescence, Kemptide substrate | cAMP-dependent protein kinase catalytic subunit alpha (Homo sapiens), P17612 | PKA Kemptide phosphorylation, Kinase-Glo ATP luminescence | inhibition, % at 6 µM | 0.1% of 65,000 active | AID 524, 2006;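 active means inhibition above the screen-wide mean inhibition plus 3 SD, cut at about 21% in these data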
DAT uptake mod: changed hDAT dopamine uptake under cocaine IC80, either direction, primary screen, cocaine antagonist project, cell-based, LLC-PK1 hDAT, [14C]-dopamine uptake, MLSMR; LLC-PK1 hDAT cells, [14C]-dopamine uptake with cocaine IC80; actives deviate in either direction; B-score at 10 µM; 1.3% of 110,000 active; AID 449768, 2010;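 active means Z score or B-score, a plate-position-corrected score, falls beyond the plate's 99.7% confidence bounds, in either direction; inactive means both scores lie inside the 99.7% bounds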
ROCK2 inh: inhibitors of human ROCK2 kinase, primary screen, biochemical, high-throughput, luminescence. Rho-associated protein kinase 2 (Homo sapiens), O75116. 0.35% of 60,000 active. AID 604, 2007. purified ROCK2, Kinase-Glo ATP depletion luminescence. inhibition, % at 6 µM;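 active means inhibition above the screen-wide mean inhibition plus 3 SD, cut at about 18% in these data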
Numbers stand for hits; i = inactive; nt = no result shown.

SMILES	D1 allo mod	PKA kinase inh	DAT uptake mod	ROCK2 inh
Cc1ccc(-c2nn(-c3ccccc3)cc2C(=O)N2CCOCC2)cc1	-4.04	i	i	i
CN1C(=O)/C(=C/c2cn(CC(=O)N3CCCCC3)c3ccccc23)c2ccccc21	nt	nt	3.77	nt
CCOc1ccc(OCC)c(NC(=O)Nc2ccc3c(c2)N(C)C(=O)CS3)c1	nt	nt	1.89	nt
CC(=O)c1sc(NC(=O)c2ccccc2F)nc1C	-5.1	i	i	i
CSc1nc(NC(C)C)nc(N2CCOCC2)n1	18	i	i	i
Cc1nnc2c3ccccc3c(-c3cccc4ccccc34)nn12	nt	nt	i	nt
COc1ccc(-c2nnc3sc(-c4ccco4)nn23)cc1OC	i	i	i	i
CCOc1ccc(OCc2cccc(C(=O)O)c2)cc1	-4.5	i	i	i
CCCCC(=O)Nc1nc(C)c(-c2csc(Nc3ccccc3OC)n2)s1	nt	nt	2.8	nt
O=C(O)CSc1nc2ccccc2o1	i	i	-8.6	i
COC(=O)CSc1nc(NCC(C)C)nc(N2CCOCC2)n1	i	i	i	i
C[C@@H](O)[C@H]1C(=O)N2C(C(=O)O)=C(S[C@@H]3CN[C@H](C(=O)N(C)C)C3)[C@H](C)[C@H]12	nt	nt	i	nt
COc1ccccc1-n1c(N)c(C(=O)NCC2CCCO2)c2nc3ccccc3nc21 (stereo not given)	nt	i	4.2	i
O=CN1CCN(C(=O)c2ccccc2F)CC1	-3.2	i	i	i
CC(C)c1ccc(NC(=O)CN(Cc2ccccc2)S(C)(=O)=O)cc1	nt	nt	3	nt
CC1(C)OC(=O)C(=CNc2cccc(C(=O)O)c2)C(=O)O1	i	i	-6.97	i
O=C(NCc1ccc(OC(F)(F)F)cc1)c1cc(-c2ccccc2)nn1CC1CC(c2cccnc2)=NO1 (stereo not given)	nt	nt	i	nt
CCc1ccc(C(=O)CSC2=C(C#N)C(c3ccco3)C(C(C)=O)=C(C)N2)cc1 (stereo not given)	i	i	i	i
Cn1cccc1Cc1nnc(SCC(=O)Nc2cccc(F)c2)n1CCc1ccccc1	i	i	2.1	i
Cc1ccc2[nH]c(=O)c(CN(Cc3ccco3)C(=O)c3cccs3)cc2c1	i	i	i	i
COc1cccc(C2CC(c3ccccc3)Nc3nc(N)nn32)c1 (stereo not given)	5.3	i	i	i
Cc1cc(N2CCN(c3ccccc3)CC2)nc(NCc2ccccc2)n1	-3.54	i	i	i
Cn1cccc1Cc1nnc(SCC(=O)Nc2ccc(Cl)cc2)n1-c1ccc(F)cc1	i	i	2.8	i
COc1ccc(OC)c(-c2csc3nnc(SCC(=O)Nc4ccc(NC(C)=O)cc4)n23)c1	i	i	i	i
CCNc1nc(NCC)nc(N(C)N)n1	nt	nt	i	nt
SMILES	D1 allo mod	PKA kinase inh	DAT uptake mod	ROCK2 inh
COc1ccc(C(=O)c2c(-c3ccsc3)oc3ccc(-c4ccc(OC)cc4)cc23)cc1	nt	nt	i	nt
CCCNC(=O)C(Cc1ccccc1)NS(=O)(=O)c1ccc2c(c1)CCC(=O)N2 (stereo not given)	i	i	-2.2	i
CN1CCN(C(=O)C2=C[C@H](C(C)(C)C)C[C@H](OCCCCO)O2)CC1	nt	nt	i	nt
Cc1nccc2[nH]c(=O)c(C(=O)NC3CCN(Cc4ccccc4)CC3)cc12	i	i	nt	i
CCOc1ccc2nc(N3CCOCC3)nc(C)c2c1	i	i	i	i
O=C(O)c1cccc(COc2ccc(CO)cc2Cl)c1	-7.1	i	i	i
O=C(Nc1cccc(S(=O)(=O)N2CCOCC2)c1)c1ccco1	nt	nt	i	nt
COc1cccc(C2=CC(c3cccc(OC)c3OC)n3nnnc3N2)c1 (stereo not given)	i	i	i	i
Cn1nc(-c2ccc(Cl)cc2)nc2c(=O)n(C)c(=O)nc1-2	nt	nt	-4.4	nt
C=CCCCCCCCC(=O)OC	nt	nt	i	nt
Fc1ccccc1N1CCN(c2ncnc3[nH]ncc23)CC1	i	28.4	nt	i
COc1ccc(Nc2ccc3c(c2)=NC2(CCCCC2)[N+]=3[O-])cc1	-2.72	nt	i	nt
Cc1ccc(CNC(=O)CSCC(=O)O)cc1	nt	nt	i	nt
NC(=O)CC(NC(=O)Cc1cccc2ccccc12)c1ccc(NCCc2ccccc2F)c([N+](=O)[O-])c1 (stereo not given)	nt	nt	i	nt
O=C(NC1=NCCS1)c1cc2ccccc2o1	-4.6	i	i	i
O=C(CC(=O)NC1CCCCC1)N/N=C/c1cccc2ccccc12	nt	nt	i	nt
COCCN=C1Sc2nc3ccc(C)cc3cc2CN1Cc1ccco1	nt	nt	3.2	nt
